High-throughput results deposited in PubChem by National Center for Advancing Translational Sciences (NCATS).
Only some compounds are listed: those with a hit (about 2.2% of all), similar ones and a draw of the others.
Abeta rescue – compounds reversing amyloid beta toxicity in yeast; yeast expressing A-beta42, growth rescue, OD600, 48 h; response scale: 0% DMSO, 100% iron-clioquinol control; Potency, µM (series often up to 46.1 µM), actives largely listed as activators; actives 0.063% (n = 410,000); note: nearly all actives have a fitted effect of over 55% in size
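Growth rescue measured by 600 nm absorbance after 48 h yeast culture at 30 C with compound. Values normalized between DMSO and an equimolar ferric chloride plus clioquinol control.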
FUS yeast rescue – suppressors of FUS proteinopathy in yeast | S. cerevisiae FUS-expressing, growth rescue, OD600, 24 h | Potency, µM (series often up to 76.6 µM), usual class: activators | actives 0.24% (n = 390,000);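 note: plate controls were DMSO vehicle for no effect and reference control for full effect; nearly all actives have a fitted effect of over 55% in size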
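Yeast expressing FUS under galactose induction, OD 0.005 in 2% galactose medium; compounds in a dilution series, 24 h at 30C. Growth rescue by absorbance at 600 nm; CP55940 positive control, DMSO negative.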
Mito fusion act – blocks mitochondrial division or promotes mitochondrial fusion | S. cerevisiae fusion-defective mutant growth rescue, CellTiterGlo 48 h | Potency, µM (titrated, usually from 46.1 µM), without a hit: top-dose growth rescue (activation), usual class: activators | actives 0.23% (n = 320,000) | AID 485298; note: % of control where 0% means no effect; nearly all actives have a fitted effect of over 45% in size
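Temperature-sensitive fusion-defective S. cerevisiae (e.g. fzo1-1, mgm1-5) were grown with compound in YPEG medium (3% ethanol, 3% glycerol) for 48 hours at 37C. Growth rescue was measured as viability by CellTiterGlo luminescence after 10 minutes at ambient.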
TDP43 rescue – TDP-43 toxicity inhibition in yeast; TDP-43 expressing yeast growth rescue, BacTiter-Glo, 24 h; Potency, µM (doses to about 46.1 µM), for inactives: at the highest dose growth rescue (activation), hits mostly activators; actives 1.8% (n = 410,000); AID 652104; note: % of control where 0% means no effect; nearly all actives have a fitted effect of over 50% in size
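Yeast cells expressing TDP-43 under galactose induction are exposed to compounds for 24 hr at 30 deg C. BacTiter-Glo luminescence measures growth, so protective compounds score as activators.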
aSyn rescue – inhibitors of alpha-synuclein toxicity in yeast; Yeast expressing alpha-synuclein, growth rescue, BacTiter-Glo, 24 h; Potency, µM (titrated, usually from 46.1 µM), for inactives: at the top dose growth rescue (activation), hits mostly activators; actives 0.14% (n = 370,000); AID 652106; note: % of control where 0% means no effect; nearly all actives have a fitted effect of over 65% in size
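Screening used galactose-induced yeast with toxic alpha-synuclein levels, exposed to compound for 24 hr at 30 deg C. Cell growth, read with BacTiter-Glo luminescence, gave the measured signal.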
The depositor's hits bear a star; i = inactive; u = inconclusive; x = no result shown; ! = repeats disagree. Calls come from the whole dose curve; as a rule, active = well fitted curve in the direction sought with a large enough effect; inconclusive = small, poorly fitted or top-dose-only effect, or another doubt; inactive = no such curve, though single readings can be large; an effect the other way counts as inactive or inconclusive. Potency is the fitted concentration of half-maximal effect.

SMILES | Abeta rescue | FUS yeast rescue | Mito fusion act | TDP43 rescue | aSyn rescue
O=C(CN1CCOCC1)c1cccc2ccccc12 | i | i | -4.2% | 6.3% | 1.6%
COC(=O)C1=C(c2ccc(OC(F)(F)F)cc2)C[C@@H]2CC[C@H]1N2C(=O)NCCNC(C)=O | i | i | -3.1% | 7.7% | -7.8%
Cn1ncc2c(NCc3ccc(Cl)cc3)ncnc21 | i | i | x | u | x
CCOC(=O)c1c(-n2c(C)cc(C=C3C(=O)NC(=S)NC3=O)c2C)sc2c1CCCC2 | i | i | 9.1% | 17.8µM* | -31.3%
Cc1c(C(c2ccc(Br)cc2)c2c(O)c3ccccc3oc2=O)c(=O)n(-c2ccccc2)n1C (configuration not stated) | i | u | -31.1% | 14.1µM*! | -3.8%
COc1cc(/C=C/c2nc3ccccc3c(=O)n2-c2ccc(Br)c(C)c2)ccc1O | i | i | x | u | x
O=C(NC1CCCCCC1)c1ccc[nH]c1=S | i | i | 6.8% | u | -46.2%
O=c1[nH]cc(F)c(=O)[nH]1 | i | i | 2.91µM*! | 0.0% | 8.9%
CSc1ccc(C(c2c(O)c3ccccc3oc2=O)c2c(C)n(C)n(-c3ccccc3)c2=O)cc1 (configuration not stated) | i | u | 13.4% | -16.8% | 12.5%
Cc1cc(-n2c(/C=C/c3cccs3)nc3ccccc3c2=O)ccc1Br | i | i | x | 7.7% | x
COC(=O)C1=C(c2ccc3ccccc3c2)C[C@@H]2CC[C@H]1N2C(=O)NC1Cc2ccccc2C1 | i | u | u | u | -0.1%
O=S(=O)(c1ccc(Cl)cc1)N1Cc2cc(Br)ccc2-n2nncc2C1 | i | i | x | 20µM* | 4.1%
C=C(C=O)CC1CC(O)[C@]2(C)OC3CC4OC5C[C@]6(C)O[C@]7(C)CCC8OC9C[C@]%10(C)OC%11C(C)=CC(=O)OC%11CC%10OC9C[C@@H](C)C8OC7CC6O[C@]5(C)CC5OC5C4OC3CC2O1 (some centres not stated) | i | i | -9.6% | 3.16µM* | 5.0%
CCOC(=O)CNC(=O)CNC(=O)C(Cc1ccc(N(CCCl)CCCl)cc1)NC(C)=O (configuration not stated) | i | i | -1.9% | 21.7% | 0.4%
Cc1c(C(=O)c2cccc3ccccc23)c2cccc3c2n1[C@H](CN1CCOCC1)CO3 | i | i | 9.2µM* | 25.1µM* | 15.7%
Cc1cc(/C=C/c2ccnc3ccccc23)ccc1N(CCCl)CCCl | x | x | x | x | 3.2%
COc1ccc(CCNC(=O)c2cnc3sc(N4CCCCCC4)nn3c2=O)cc1 | i | i | x | u | x
CCCCC[C@@H]1CCCCC[C@@H](O)C[C@@H](O)[C@H](O)/C=C/C(=O)O1 | i | i | x | 0.0% | 8.6%
Cc1c(C(c2ccc(Cl)cc2Cl)c2c(O)c3ccccc3oc2=O)c(=O)n(-c2ccccc2)n1C (configuration not stated) | i | i | 24.6% | 10µM* | 3.0%
COC(=O)C1=C(c2ccc(OC(F)(F)F)cc2)C[C@@H]2CC[C@H]1N2C(=O)NC1CCCCC1 | i | i | u | 17.8µM* | -10.4%
ClCCN(CCCl)c1ccc(/C=C/c2ccnc3ccccc23)cc1 | x | x | x | x | -41.0%
CCOC(=O)C(NC(=O)C(Cc1ccc(N(CCCl)CCCl)cc1)NC(C)=O)C(C)C (configuration not stated) | i | i | 3.98µM* | 12.0% | 4.3%
O=c1[nH]cc(N(CCCl)CCCl)c(=O)[nH]1 | x | i | x | x | x
COC(=O)C1=C(c2ccc3ccccc3c2)C[C@@H]2CC[C@H]1N2C(=O)N1CCC(C)CC1 | i | i | 11.6% | 25.1µM* | -0.6%
COC(=O)C1=C(c2ccc(OC(F)(F)F)cc2)C[C@@H]2CC[C@H]1N2C(=O)NCc1ccc(F)cc1 | i | i | u | 12.6µM* | 12.4%
O=S(=O)(c1cccc2ccccc12)N1Cc2ccccc2-n2nncc2C1 | i | i | x | 20µM* | 0.2%
